From PubChem BioAssay
Entries with a potency or affinity are not part of this list. Activity calls are given as the source filed them.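 The calls were made as follows: active = fitted dose curve reaches 40% lysis signal rise at or below the highest valid concentration tested for that sample; inconclusive = flat fit between 30% and 70%, or poor curve fit; inactive = signal falls, stays flat within 30%, or no crossing.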

Assay: inducers of Cryptococcus neoformans cell lysis, dose response, AK release luminescence, cherry-picks (AID 687000);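 also: luminescent detection of adenylate kinase leaking from lysed yeast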
Conditions: C. neoformans lysis, adenylate kinase release luminescence, 4 h, 100% = twice the neutral-control signal; series mostly up to 15 µM

outcome, inactive:
Cc1cccc(-c2ccc([C@@H]3[C@@H](CO)N4CCCCN(S(=O)(=O)c5ccccc5C)C[C@@H]34)cc2)c1
CC(C)NC(=O)Nc1ccc2c(c1)C(=O)N([C@@H](C)CO)C[C@@H](C)[C@@H](CN(C)C(=O)NC1CCCCC1)OCCCC[C@H](C)O2
COc1ccc(CN(C)C[C@@H]2Oc3ccc(NC(=O)C4CC4)cc3C(=O)N([C@@H](C)CO)C[C@H]2C)cc1
Cc1noc(C)c1NC(=O)N(C)C[C@@H]1Oc2ccc(NC(=O)NC(C)C)cc2CC(=O)N([C@@H](C)CO)C[C@@H]1C
O=C(CSc1ncnc2c1cnn2-c1ccc(F)cc1)NCc1ccc2c(c1)OCO2
Cc1ccccc1S(=O)(=O)N[C@@H]1CC[C@H](CCNS(=O)(=O)c2cccc(F)c2)O[C@H]1CO
CO[C@@H]1CN(C)C(=O)c2ccc(NS(=O)(=O)c3ccc(Oc4ccccc4)cc3)cc2OC[C@H](C)NC[C@H]1C
Cc1ccc(OCC(=O)NC(C)c2ccccc2)cc1C (configuration not stated)
O=C(C[C@H]1CC[C@H]2[C@@H](COC[C@H](O)CN2C(=O)Nc2ccc3c(c2)OCO3)O1)N1CCN(c2ccccc2)CC1
Cc1ccc(S(=O)(=O)N2CC[C@@H]3[C@H]2c2cc(-c4ccccc4F)ccc2N[C@@H]3CO)cc1
C[C@H]1CN([C@@H](C)CO)C(=O)Cc2cc(NS(=O)(=O)c3cn(C)cn3)ccc2O[C@@H]1CN(C)Cc1ccc(Oc2ccccc2)cc1
Cc1cccc(C)c1NC(=O)C1(NC(=O)C2CCC(=O)N2)CCCCC1 (configuration not stated)
